# Entries with a potency or affinity are not part of this list. A number with no mark means an inactive call.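 The calls were made as follows: active = signal-lowering compounds whose fitted half-maximal concentration is at or below twice the top tested dose in every run; inconclusive = runs disagree, flat 30 to 70% inhibition, or poor curve fit; inactive = the rest.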
# Target: Protein S100-A4 (Homo sapiens) (UniProt P26447)
# Test: S100A4-myosin IIA binding inhibitor potency, dose response, biochemical, fluorescence polarization, cherry-picked hits (AID 687001);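 also: 0% = DMSO neutral control wells and -100% = TFP positive control wells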
# Conditions: FP, S100A4/TAMRA-myosin IIA peptide binding; series mostly up to 11 µM; activity change, negative = inhibition: at the top concentration
# Sequence of Protein S100-A4 (Homo sapiens) (P26447 whole entry, looked up): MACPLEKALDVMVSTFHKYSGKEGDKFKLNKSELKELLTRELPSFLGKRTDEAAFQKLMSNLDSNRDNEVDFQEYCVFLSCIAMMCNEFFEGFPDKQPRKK
row,Compound,"activity change, negative = inhibition"
1,CC(=O)N1CC(C)Oc2ccc(S(=O)(=O)NC(CC(=O)O)c3cc(C)ccc3C)cc21 (stereo not given),0.235%
2,CN1c2ccc(C3=CCCCC3)cc2[C@@H]2[C@@H](CCN2C(=O)C2CC2)[C@H]1CO,-0.905% [at 10 µM]
3,CCCC(=O)Nc1ccc2c(c1)OC[C@@H](C)N(Cc1ccncc1)C[C@H](C)[C@H](OC)CN(C)C2=O,-1.51%
4,CNC[C@@H]1OCCCC[C@@H](C)Oc2ccc(NS(=O)(=O)c3cccs3)cc2C(=O)N([C@H](C)CO)C[C@H]1C,12.2%
5,CN(C)CC(=O)N[C@H]1CC[C@@H](CC(=O)NCc2ccc(Cl)cc2)O[C@@H]1CO,-2.55%
6,C[C@@H]1CN([C@H](C)CO)S(=O)(=O)c2ccc(C#C[C@@H](C)O)cc2O[C@@H]1CN(C)C(=O)C1CC1,3.2%
7,Cc1ccc(/C=C2/SC(=O)N(CC(=O)N3CCOCC3)C2=O)s1,7.53% [at 2.6 µM]
8,COC(=O)[C@@]12C[C@@H](CC(=O)N3CCN(C(=O)c4ccco4)CC3)C(=O)N(CCc3ccc(OC)c(OC)c3)C1=CCC(C)(C)C2,-1.37%
9,ON(CCc1ccncc1)Cc1ccccc1,-20.2%
10,O=C(C[C@H]1C=C[C@H](NC(=O)CCN2CCCCC2)[C@H](CO)O1)Nc1nccs1,1.99%
11,CCS(=O)(=O)Nc1ccc2c(c1)C(=O)N(C)C[C@@H](OC)[C@@H](C)CN(C(C)=O)[C@H](C)CO2,-0.437%
12,CCN(CC)C(=O)c1ccccc1NS(=O)(=O)c1cccs1,1.48%
13,COc1ccc2c3c(n(C)c2c1)[C@@H](CO)N(C(=O)Nc1ccc(F)cc1)CC31CCN(C)CC1,2.05%
14,COc1cc2c3nnc(-c4ccc(F)cc4)c-3cn(Cc3ccc(C)cc3)c2cc1OC,-30.6%
15,C[C@H](CO)N1C[C@H](C)[C@@H](CN(C)Cc2ccc(C(=O)Nc3ccccc3N)cc2)Oc2c(NC(=O)C3CCCCC3)cccc2C1=O,12.5%
16,O=C(O)c1cccc(C(=O)O)c1S(=O)Cc1ccccc1 (stereo not given),-2.41%
17,Cc1cc(F)ccc1S(=O)(=O)N1CCCOC1CNC(=O)C(=O)NCc1ccc2c(c1)OCO2 (stereo not given),-1.74%
18,CCOC(=O)c1c(S(=O)(=O)N2CCCC(C(=O)Nc3ccc(C)cn3)C2)c(C)n(C)c1C (stereo not given),-1.51%
19,Cc1cccc(NS(=O)(=O)c2c(C(=O)N3CCOCC3)c(C)n(C)c2C)c1C,-2.74%
20,CCOC(=O)N1CCN(S(=O)(=O)c2ccc(C)c(C(=O)NC3CCCCC3)c2)CC1,-0.87%
21,COCC(=O)N(C)C[C@H]1Oc2cc(C#CCN(C)C)ccc2S(=O)(=O)N([C@@H](C)CO)C[C@H]1C,2.11%
22,CCOC(=O)C1=C(c2ccccc2)NC(=O)NC1c1cc(OC)c(OC)c(OC)c1 (stereo not given),-3.42%
23,C[C@@H]1CN([C@H](C)CO)C(=O)c2cc(NS(=O)(=O)c3ccc(Cl)cc3)ccc2O[C@@H](C)CCCCO[C@H]1CN(C)Cc1ccc(Cl)c(Cl)c1,12.6%
24,O=S(=O)(NCC(c1ccc2c(c1)OCO2)N1CCN(c2ccccc2)CC1)c1ccccc1 (stereo not given),1.36%
25,O=C(C[C@@H]1C=C[C@@H](NS(=O)(=O)c2cccc(F)c2)[C@@H](CO)O1)NCc1ccc2c(c1)OCO2,1.68%
